Source: PubChem (National Center for Advancing Translational Sciences (NCATS))
Tau fibril FP: qHTS for Inhibitors of Tau Fibril Formation, Fluorescence Polarization. K18 P301L tau heparin fibrillization, Alexa594 FP, 6 h. hit rate 0.39% among 280,000. Potency, µM (top dose mostly 57.7 µM), inactives show at the highest dose activity, negative = inhibition, hits mostly inhibitors. Microtubule-associated protein tau (Homo sapiens), P10636; further: potency means the concentration at half of the fitted maximal effect; nearly all actives have a fitted effect of over 55% in size
Target sequence (P10636 561-689 P618L limits assumed): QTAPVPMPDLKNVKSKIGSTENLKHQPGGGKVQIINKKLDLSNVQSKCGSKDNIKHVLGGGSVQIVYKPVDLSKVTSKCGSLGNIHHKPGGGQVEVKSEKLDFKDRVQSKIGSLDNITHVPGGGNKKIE
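Heparin (20 uM) drove fibril formation of recombinant tau K18 P301L, 15 uM unlabeled with 0.24 uM Alexa 594 label, for 6 hr at 37 C in 100 mM sodium acetate pH 7. Fluorescence polarization (555/632 nm) read 1 hr after 30 uM ThT.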
Coupling enz: qHTS Assay for Inhibitors of Fructose-1,6-bisphosphate Aldolase from Giardia Lamblia: Coupling assay counterscreen; activity change, negative = inhibition, % at 58.2 µM, hits read low; hit rate 0.67% among 290,000; coupling enzyme system counterscreen, AmpLite Red fluorescence; in the data active means activity change below about -30%
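Activity here indicates interference with the coupling reaction, not aldolase inhibition. Compounds at 57.5 uM final met coupling enzymes for 10 min at RT; substrate and AmpLite Red detection followed, with a 525/598 nm fluorescence read after 20 min.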
Tau fibril ThT: qHTS for Inhibitors of Tau Fibril Formation, Thioflavin T Binding | Microtubule-associated protein tau (Homo sapiens), P10636 | hit rate 2.1% among 270,000 | Potency, µM (highest dose often 57.4 µM), without a hit: at the top dose activity, negative = inhibition, hits mostly inhibitors | recombinant tau K18 P301L, heparin-induced fibrillization, ThT fluorescence; further: potency means the concentration at half of the fitted maximal effect; nearly all actives have a fitted effect of over 55% in size
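Heparin-induced fibrillization of the P301L-mutant K18 repeat-domain fragment of human tau was followed by ThT binding in quantitative high-throughput format.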
Tau fluor cs: Counterscreen qHTS for Inhibitors of Tau Fibril Formation, Fluorescence Polarization; tau K18 P301L (four-repeat tau fragment) Alexa594 fluorescence, heparin fibrillization; Potency, µM (doses to about 57.7 µM), without a hit: at the highest dose activity change, negative = decrease; hit rate 0.93% among 280,000; further: potency means the concentration at half of the fitted maximal effect; nearly all actives have a fitted effect of over 55% in size
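Human K18 P301L tau (15 uM unlabeled plus 0.24 uM Alexa 594-labeled, final) in 100 mM sodium acetate pH 7 was mixed with compound and 20 uM heparin and incubated 6 hr at 37 C.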
KDM4E inh: qHTS Assay for Inhibitors of Human Jumonji Domain Containing 2E (JMJD2E). hit rate 1.6% among 230,000. JMJD2E catalytic domain, FDH-coupled NADH fluorescence (FDH is formaldehyde dehydrogenase). Potency, µM (highest dose often 57.1 µM), without a hit: top-dose activity change, negative = inhibition, usual class: inhibitors. AID 2147, 2009; active means well fitted inhibition curve with a large enough effect, not every such curve was filed as active; inconclusive means small, poorly fitted or top-dose-only effect, or another doubt; inactive means no such curve, though single readings can be large or run the other way;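 further: potency means the concentration at half of the fitted maximal effect; 0% = wells with enzyme and -100% = buffer wells without enzyme; nearly all actives have a fitted effect of over 50% in size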
Target sequence (B2RXH2 1-337 limits assumed): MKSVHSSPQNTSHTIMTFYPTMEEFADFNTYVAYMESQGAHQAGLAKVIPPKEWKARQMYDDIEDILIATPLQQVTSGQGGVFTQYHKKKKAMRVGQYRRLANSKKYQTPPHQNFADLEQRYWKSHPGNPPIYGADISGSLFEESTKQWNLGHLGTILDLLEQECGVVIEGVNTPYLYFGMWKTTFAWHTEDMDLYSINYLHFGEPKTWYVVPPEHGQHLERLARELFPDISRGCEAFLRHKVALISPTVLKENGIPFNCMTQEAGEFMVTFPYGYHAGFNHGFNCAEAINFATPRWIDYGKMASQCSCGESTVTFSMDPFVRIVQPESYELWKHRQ
An asterisk follows results filed as active; ? = inconclusive; . = no result shown; [ ] = dose if it differs, or a comment. Shown are actives, neighbours in structure and some others; about 3% of the full set was active somewhere. Unless noted, the call rests on the fitted dose curve; in most records, active means well fitted curve in the direction sought with a large enough effect; inconclusive means small, poorly fitted or top-dose-only effect, or another doubt; inactive means no such curve, though single readings can be large; an effect the other way counts as inactive or inconclusive. Unless noted, on the % scale 0 is the no-effect control and ±100 the full control effect.

SMILES	Tau fibril FP	Coupling enz	Tau fibril ThT	Tau fluor cs	KDM4E inh
CCC(C(=O)Nc1cc(Cl)c(OC)cc1OC)c1ccccc1 (configuration not stated)	1%	-1	-9%	-30%	-8%
O=C1/C(=C/c2cccnc2)SC(=S)N1Nc1ccccc1	?	2	28µM*	?	-4%
BrC(=C\c1ccccc1)/C=N/N1CCN(c2ccccc2)CC1	?	-12	20µM*	?	-4%
Cc1nnc(SCc2nc(-c3ccc(Cl)cc3)no2)n1-c1ccc(F)cc1	-7%	.	?	-21%	.
COc1ccc(NCc2nnc(SCC(=O)Nc3ccc(OC)cc3)n2C)cc1	1%	1	-7%	0%	2%
COc1ccc(N2C(=O)C(Cl)=C(N3CCCC3)C2=O)cc1	?	1	?	-21%	2%
CC(C)(C)c1cc[n+](C2=C([O-])c3ccccc3C(=O)/C2=N\S(=O)(=O)c2cccs2)cc1	-9%	-57*	18µM*	?	?
Cc1nc2c(C(=O)NCc3ccccc3Cl)cnn2c(C)c1Cc1c(F)cccc1Cl	-2%	.	-4%	4%	.
COc1cc(NC(=O)c2cnc(N)s2)cc(C(=O)Nc2cccc(C(F)(F)F)c2)c1	?	0	0%	-29%	20µM*
Cc1ccc(CNc2ncnc3ccc(-c4c(C)noc4C)cc23)cc1	.	2	.	.	.
Nc1ccc(N)c(C(=O)O)c1	?	-34*	14µM*	?	-6%
CCCC(=O)Nc1ccc2nc(SCC(=O)Nc3ccc(N4CCOCC4)c(Cl)c3)sc2c1	5%	-6	?	14µM*[quencher]	-12%
COc1cc2c(cc1OC)CN(C(=O)c1cc(Cl)nc(Cl)c1)CC2	.	2	.	.	.
Cc1cc(Cl)ccc1NC(=O)Cn1nc(C)c2c(C)n(-c3ccccc3)nc2c1=O	2%	.	2%	-8%	.
COc1ccc(N/C=C\C(=O)c2ccc(C)cc2)cc1OC	3%	2	10µM*	?	-5%
CCOC(=O)C1=C(CS(=O)(=O)c2ccc(F)c(C)c2)NC(=O)NC1c1ccc(O)c(O)c1 (configuration not stated)	-2%	-12	-1%	-5%	14µM*
CC1CCN(c2ccc(C(=O)Nc3ccc4c(c3)OCO4)cc2[N+](=O)[O-])CC1	11%	-10	4µM*	?	0%
